The panel holds about 79,000 compounds, 15% with a hit somewhere; the sample as a whole holds those more often. Rule as the data show it: active = growth inhibition above about 70%; inactive = the rest.
How the values were obtained:
[1] = NCI Yeast Anticancer Drug Screen. Data for the rad50 strain (AID 155);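 also: 0% = growth of vehicle-only cultures of the same strain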; conditions: S. cerevisiae rad50 strain growth inhibition; at 50.0 µM; active compounds read high
Summary of the method: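 Compounds were tested on a yeast strain with an engineered DNA damage repair alteration; the reported value is growth inhibition normalised to vehicle treatment.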

[2] = NCI Yeast Anticancer Drug Screen. Data for the mec2-1 strain (AID 157); conditions: S. cerevisiae mec2-1 strain, at 50.0 µM, active compounds read high
Summary of the method: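 Yeast mec2-1 mutant treated with compound. Readout: growth inhibition vs vehicle controls.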

[3] = NCI Yeast Anticancer Drug Screen. Data for the sgs1 mgt1 strain (AID 161);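 also: 0% = growth of cultures given vehicle only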; conditions: S. cerevisiae sgs1 mgt1 strain, at 50.0 µM, active compounds read high
Summary of the method: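 Genetically altered yeast, compound exposure, growth inhibition relative to vehicle.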

[4] = NCI Yeast Anticancer Drug Screen. Data for the cln2 rad14 strain (AID 165);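 also: 0% = growth equal to vehicle treated cultures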; conditions: S. cerevisiae cln2 rad14 strain, at 50.0 µM, active compounds read high
Summary of the method: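 cln2 rad14 yeast strain; compound exposure; growth inhibition read vs vehicle controls.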

[5] = NCI Yeast Anticancer Drug Screen. Data for the bub3 strain (AID 167); conditions: S. cerevisiae bub3 mutant strain, at 50.0 µM, active compounds read high
Summary of the method: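 Growth of a checkpoint-deficient yeast mutant is measured after compound exposure. Values represent inhibition relative to vehicle.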

[6] = NCI Yeast Anticancer Drug Screen. Data for the mlh1 rad18 strain (AID 175); conditions: S. cerevisiae mlh1 rad18 strain growth inhibition; at 50.0 µM; active compounds read high
Summary of the method: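 Yeast w/ defined DNA-repair lesions; compound exposure; growth vs vehicle controls → % inhibition.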

Measured: growth inhibition

CC(=O)Nc1cc2cc(N)ccc2oc1=O
inactive: [1] -6.2% | [2] 0.4% | [3] 8.9% | [4] 10.4% | [5] 15.2% | [6] 16.6%

CC(O)CN1c2ccccc2Sc2ccccc21 (stereo unspecified)
inactive: [1] -17.4% | [2] -13.7% | [3] -13.2% | [4] -18.2% | [5] -13.8% | [6] 7.55%

O=C(c1ccccc1)c1ccc(N2CCOCC2)cc1
inactive: [1] -29.4% | [2] -44.9% | [3] 24.4% | [4] 4.75% | [5] -7.85% | [6] -5.7%

CCc1cccc(CC)c1N=C(NC(=O)c1ccc(Br)cc1)SC
inactive: [1] -17.6% | [2] -16.5% | [3] -4.7% | [4] -6.75% | [5] -17.1% | [6] -5.65%

Cn1cnc(N2CCCC2)c(C#N)c1=S
inactive: [1] 3.45% | [2] -4.95% | [3] -4.7% | [4] -12.2% | [5] 2.55% | [6] 0.25%

CCOc1ccc(N=C=S)cc1
inactive: [1] 29.9% | [2] -3.05% | [3] 18% | [4] 22.3% | [5] 18.9% | [6] 49%

CCC(CC)C(=O)NC
inactive: [1] -4.25% | [2] -5.2% | [3] -3.5% | [4] 2.2% | [5] -0.85% | [6] -1.8%

C=CCON(C)c1ccc([N+](=O)[O-])cc1[N+](=O)[O-]
inactive: [1] 15.3% | [2] -0.9% | [3] 16.1% | [4] -43.9% | [5] -1.05% | [6] 13.8%

CC(=O)OC1OCCCC1Cl (stereo unspecified)
inactive: [1] -8.95% | [2] -27.9% | [3] -7.75% | [4] -3.2% | [5] -30.8% | [6] 10.3%

O=C1c2sccc2[C@H](NC(=O)C(F)(F)F)[C@@H]1Cl
inactive: [1] 4.5% | [2] 3.45% | [3] 1.1% | [4] 25.1% | [5] 7.25% | [6] 18.6%

C=CC(O)CCCCCC (stereo unspecified)
inactive: [1] -4.9% | [2] -27.8% | [3] -22.4% | [4] -5.1% | [5] -10.2% | [6] -20.7%

COc1ccc(COC(=O)Nc2ccccc2Cl)cc1
inactive: [1] 5.85% | [2] -9.45% | [3] -4.9% | [4] -6.9% | [5] 17% | [6] -6.35%

CN(C)c1ccc(Cc2ccc(N(C)C)cc2)cc1
inactive: [1] -4.1% | [2] -6.3% | [3] -16.9% | [4] -23.6% | [5] 10.4% | [6] 7%

Clc1nc2ccccc2c2ccccc12
inactive: [1] 36.5% | [2] -3.6% | [3] -4% | [4] 29.5% | [5] -13.2% | [6] 4.5%

O=C1OC2c3ccccc3CC1C2CO (stereo unspecified)
inactive: [1] 20.9% | [2] 4.7% | [3] 7.55% | [4] 9.25% | [5] 2% | [6] -4.45%

O=C(Nc1cccc(Cl)c1Cl)c1cc(/C=C/c2ccc([N+](=O)[O-])cc2)on1
inactive: [1] -21.2% | [2] 1.15% | [3] -12.8% | [4] 9.1% | [5] -8.25% | [6] -3.85%

CCOC(=O)CC1c2ccc(O)cc2OC(=O)C1c1ccc(N)cc1 (stereo unspecified)
inactive: [1] -29.1% | [2] -17.5% | [3] -14.8% | [4] -4.6% | [5] -19.2% | [6] -13.6%

Cc1ccc2c(c1)C(c1ccccc1)(c1ccccc1)N(c1ccccc1)S2(=O)=O
inactive: [1] 51.2% | [2] 34.2% | [3] 64.7% | [4] 25.2% | [5] 20.5% | [6] 58.6%

COC1CC(N=[N+]=[N-])C(OS(C)(=O)=O)C(C)O1 (stereo unspecified)
inactive: [1] -2.35% | [2] 22.1% | [3] 1.7% | [4] 3.7% | [5] -9% | [6] 14.8%

CCN=C(N)CSS(=O)(=O)O
inactive: [1] -1.9% | [2] -28.1% | [3] -32.8% | [4] -4.6% | [5] -22% | [6] -16.7%

Nc1ccc(-c2c[nH]c(=O)c([N+](=O)[O-])c2)cc1
inactive: [1] 3.5% | [2] -6.05% | [3] -1.35% | [4] -28.5% | [5] 3.5% | [6] -6.4%
